# Experimental data reported in PubChem BioAssay (NCI).
# About 79,000 compounds went through this panel and 15% of them were active in at least one assay; those are over-represented in the sample as a whole. Values without a mark were called inactive. The source made the active and inactive calls. No stated cut-off is given here; in the data, active means growth inhibition above about 70%; inactive means the rest.
# Legend:
# [1] = NCI Yeast Anticancer Drug Screen. Data for the rad50 strain (AID 155);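 further: 0% = growth of vehicle-only cultures of the same strain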; details: S. cerevisiae rad50 strain growth inhibition; at 50.0 µM; active compounds read high
# Procedure, shortened: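 Genetically altered yeast (DNA repair pathway); compound treatment; growth inhibition vs vehicle ctrl.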
# [2] = NCI Yeast Anticancer Drug Screen. Data for the mec2-1 strain (AID 157); details: S. cerevisiae mec2-1 strain, at 50.0 µM, active compounds read high
# Procedure, shortened: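 mec2-1 yeast strain, carrying an alteration in DNA damage repair or cell cycle control, was exposed to compounds; growth inhibition was measured relative to vehicle-treated controls.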
# [3] = NCI Yeast Anticancer Drug Screen. Data for the sgs1 mgt1 strain (AID 161);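 further: 0% = growth of cultures given vehicle only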; details: S. cerevisiae sgs1 mgt1 strain, at 50.0 µM, active compounds read high
# Procedure, shortened: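 This yeast growth screen uses a strain with defined DNA-repair lesions; compound-treated growth is compared with vehicle-treated growth.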
# [4] = NCI Yeast Anticancer Drug Screen. Data for the cln2 rad14 strain (AID 165);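 further: 0% = growth equal to vehicle treated cultures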; details: S. cerevisiae cln2 rad14 strain, at 50.0 µM, active compounds read high
# Procedure, shortened: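 Yeast carrying cln2 and rad14 alterations (cell cycle control and DNA damage repair) were exposed to compounds. Growth inhibition was measured against vehicle-treated controls.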
# [5] = NCI Yeast Anticancer Drug Screen. Data for the bub3 strain (AID 167); details: S. cerevisiae bub3 mutant strain, at 50.0 µM, active compounds read high
# Procedure, shortened: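 Yeast carrying a defined mutation is treated with each compound, and growth is compared with that of vehicle-exposed cells to give inhibition.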
# [6] = NCI Yeast Anticancer Drug Screen. Data for the mlh1 rad18 strain (AID 175); details: S. cerevisiae mlh1 rad18 strain growth inhibition; at 50.0 µM; active compounds read high
# Procedure, shortened: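 Growth inhibition of the yeast strain was measured after compound exposure and expressed relative to vehicle-treated controls. The strain carries defined defects in DNA damage repair.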
SMILES,growth inhibition [1],growth inhibition [2],growth inhibition [3],growth inhibition [4],growth inhibition [5],growth inhibition [6]
CCNN(CC)C(N)=O,5.2%,-5%,0.4%,7.6%,-13.2%,-1.25%
O=C1CSC(c2ccc(C(F)(F)F)cc2)N1c1nncs1 (stereo unspecified),-1.2%,-3.5%,29%,-1.45%,12.6%,24.2%
C/C=C/CNc1ccc(C)cc1,30.5%,20.9%,25.7%,28.4%,2.2%,22.8%
CC(/C=C1\N=C(c2ccccc2)OC1=O)=C\c1ccccc1,-40%,-22.1%,-33.5%,9.2%,-35.4%,-28.9%
COC(=O)C1c2ccccc2CC(=O)N1NC(C)=O (stereo unspecified),15.6%,1.65%,-19.4%,9.65%,5.3%,10.4%
CCCCCCCCCCCCCCCC[N+](C)(C)CC#CCCl,-3.15%,99.5% (active),48.6%,98.7% (active),99.3% (active),48.8%
Cn1c(=O)c2cc(O)cnc2n(C)c1=O,4.8%,-5.8%,0.3%,-14.7%,-7.35%,-3%
O=C(O)/C=C/C(=O)Nc1ccc(Cl)cc1C(=O)c1ccccc1,24.6%,9.1%,33%,0.4%,14.6%,20.8%
Cn1c(=O)c2c(nc3sc4c(n32)C(=O)c2c(O)ccc(O)c2C4=O)n(C)c1=O,21.6%,30.2%,51.5%,55.2%,41%,-7.2%
COC(=O)C(NC(=O)C(CC(=O)OC(C)(C)C)NC(=O)OC(C)(C)C)C(O)c1ccccc1 (stereo unspecified),-35.6%,-23.9%,-22.4%,-0.75%,-27.6%,-0.85%
Cc1ccc2c(c1)C(=O)c1ccccc1C2=O,7.8%,1.05%,1.9%,11.9%,52%,6%
COc1c(CC=C(C)C)c(O)c(C(CC(C)C)c2c(O)c(CC=C(C)C)c(O)c(C(C)=O)c2O)c(O)c1C(C)=O (stereo unspecified),32.9%,41.5%,34%,41.3%,38.5%,31.1%
COP(=O)(OC)C1c2cc(Cl)ccc2-c2c(Cl)cc(Cl)cc21 (stereo unspecified),88.8% (active),67.9%,83.7% (active),49.5%,32.6%,68.8%
COC(=O)CCc1cc(=O)oc2c3c(cc(OC)c12)OC1OC(=O)CC31 (stereo unspecified),-24%,-22.3%,-19.1%,6.4%,-20.1%,-7.25%
C=CCn1c(=O)c(C(=O)Nc2nc(C34CC5CC(CC(C5)C3)C4)cs2)c(O)c2ccccc21,-22.7%,-4.6%,-14.1%,4.4%,4.5%,-19.1%
CC1N=C(c2ccccc2)SC1C (stereo unspecified),-14.2%,-18.4%,-24.9%,-49.4%,-11%,-38.3%
Cc1ccc(S(=O)(=O)OC/C(=C(/c2ccccc2)c2ccc(Cl)cc2)c2ccccc2)cc1,96.8% (active),97.5% (active),95.8% (active),87.3% (active),95.3% (active),96.6% (active)
CCOC(=O)c1cc(C)nc2ccc(Br)cc12,-3.2%,3.45%,-11.2%,-5.85%,4.2%,-11.7%
CCOC(=O)/C=C/CI,12.8%,-34.5%,10.4%,8.4%,13.5%,16.2%
N#Cc1c(NC(=S)NC(=O)c2ccccc2)nc2c(c1-c1ccccc1)CCCC2,28%,17.9%,30.1%,1.05%,17.4%,21.6%
Cc1c2occc2cc2c1oc(=O)c1cnccc12,0.95%,-0.15%,1.85%,21.2%,-4.95%,14.9%
